Test results reported in paper PMC8384837, “Expanding the binding specificity for RNA recognition by a PUF domain”.

Tests used:
Assay in all cases: yeast three-hybrid, YBZ-1, SC-Leu-His + 0.5 mM 3-AT, 4 days
Conditions in all cases: tags: N-Gal4 AD-HA kept; label: inside an RPR1-promoter hybrid RNA with tandem MS2 sites; ssRNA
PUM1 PUF domain R1-SPR = PUM1 PUF domain R1-SPR (Homo sapiens, UniProt Q14671 828-1176, R864P;Q867R)
Method in brief: (§1)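 The interaction score is the log change in how often each variant appears, from input to selection. Frequencies came from PCR-amplified, Illumina-sequenced repeat regions of Pumilio-1 PUF domain libraries grown in strain YBZ-1 (LexA–MS2 coat fusion, HIS3 reporter) alongside matching RNA elements. Input plates were SC-Leu and selection plates were SC-Leu-His + 0.5 mM 3-AT, each for four days, and the log2 calculation used a pseudocount of 1 where a variant was absent.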

PUM1 PUF domain R1-RVT = PUM1 PUF domain R1-RVT (Homo sapiens, UniProt Q14671 828-1176, S863R;R864V;Q867T)
Method in brief: as §1

PUM1 PUF domain R1-KNS = PUM1 PUF domain R1-KNS (Homo sapiens, UniProt Q14671 828-1176, S863K;R864N;Q867S)
Method in brief: as §1

PUM1 PUF domain R1-GRK = PUM1 PUF domain R1-GRK (Homo sapiens, UniProt Q14671 828-1176, S863G;Q867K)
Method in brief: as §1

PUM1 PUF domain R7-EHG = PUM1 PUF domain R7-EHG (Homo sapiens, UniProt Q14671 828-1176, S1079E;N1080H;E1083G)
Method in brief: as §1

PUM1 PUF domain R4-GNC = PUM1 PUF domain R4-GNC (Homo sapiens, UniProt Q14671 828-1176, N971G;H972N;Q975C)
Method in brief: as §1

PUM1 PUF domain R5-DKQ = PUM1 PUF domain R5-DKQ (Homo sapiens, UniProt Q14671 828-1176, C1007D;R1008K)
Method in brief: as §1

PUM1 PUF domain R5-FRC = PUM1 PUF domain R5-FRC (Homo sapiens, UniProt Q14671 828-1176, C1007F;Q1011C)
Method in brief: as §1

PUM1 PUF domain R5-KQD = PUM1 PUF domain R5-KQD (Homo sapiens, UniProt Q14671 828-1176, C1007K;R1008Q;Q1011D)
Method in brief: as §1

PUM1 PUF domain R5-GRI = PUM1 PUF domain R5-GRI (Homo sapiens, UniProt Q14671 828-1176, C1007G;Q1011I)
Method in brief: as §1

PUM1 PUF domain R8-PWH = PUM1 PUF domain R8-PWH (Homo sapiens, UniProt Q14671 828-1176, N1122P;Y1123W;Q1126H)
Method in brief: as §1

PUM1 PUF domain R3-LFG = PUM1 PUF domain R3-LFG (Homo sapiens, UniProt Q14671 828-1176, C935L;R936F;Q939G)
Method in brief: as §1

PUM1 PUF domain R2-NWW = PUM1 PUF domain R2-NWW (Homo sapiens, UniProt Q14671 828-1176, Y900W;Q903W)
Method in brief: as §1

PUM1 PUF domain R3-CRR = PUM1 PUF domain R3-CRR (Homo sapiens, UniProt Q14671 828-1176, Q939R)
Method in brief: as §1

PUM1 PUF domain R5-ERK = PUM1 PUF domain R5-ERK (Homo sapiens, UniProt Q14671 828-1176, C1007E;Q1011K)
Method in brief: as §1

PUM1 PUF domain R3-GPF = PUM1 PUF domain R3-GPF (Homo sapiens, UniProt Q14671 828-1176, C935G;R936P;Q939F)
Method in brief: as §1

PUM1 PUF domain R6-QRQ = target: T1, PUM1 PUF domain R6-QRQ (Homo sapiens, UniProt Q14671 828-1176, N1043Q;Y1044R)
T1 sequence: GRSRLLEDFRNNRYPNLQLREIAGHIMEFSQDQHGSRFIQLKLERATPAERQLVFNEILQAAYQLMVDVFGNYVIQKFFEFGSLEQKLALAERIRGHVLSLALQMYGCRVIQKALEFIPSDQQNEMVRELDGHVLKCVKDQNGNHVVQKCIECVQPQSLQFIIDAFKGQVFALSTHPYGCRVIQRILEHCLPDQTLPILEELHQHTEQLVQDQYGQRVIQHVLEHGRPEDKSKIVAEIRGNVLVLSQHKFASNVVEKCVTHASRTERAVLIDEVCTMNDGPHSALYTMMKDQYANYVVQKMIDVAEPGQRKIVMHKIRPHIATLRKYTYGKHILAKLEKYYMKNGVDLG
Method in brief: as §1

PUM1 PUF domain R7-TSS = PUM1 PUF domain R7-TSS (Homo sapiens, UniProt Q14671 828-1176, S1079T;N1080S;E1083S)
Method in brief: as §1

PUM1 PUF domain R3-LHG = PUM1 PUF domain R3-LHG (Homo sapiens, UniProt Q14671 828-1176, C935L;R936H;Q939G)
Method in brief: as §1

PUM1 PUF domain R2-PWE = PUM1 PUF domain R2-PWE (Homo sapiens, UniProt Q14671 828-1176, N899P;Y900W;Q903E)
Method in brief: as §1

GGCUAGAACUAGUGGAUCCCCCGGCGCCCGGCGGCUCGAGCCCGGGUAAGUGUAAAUUGUCUGCAUGCCGCCGGGCGCCAUGCCUGCAGGUCGACUCUAGAAAACAUG
binding signal (PUM1 PUF domain R1-SPR): 1.48 log2 enrichment (interaction score)
binding signal (PUM1 PUF domain R1-RVT): 4.35 log2 enrichment (interaction score)
binding signal (PUM1 PUF domain R1-KNS): 3.86 log2 enrichment (interaction score)
binding signal (PUM1 PUF domain R1-GRK): 3.96 log2 enrichment (interaction score)

GGCUAGAACUAGUGGAUCCCCCGGCGCCCGGCGGCUCGAGCCCGGGUAAGUCUAAAUAGUCUGCAUGCCGCCGGGCGCCAUGCCUGCAGGUCGACUCUAGAAAACAUG
binding signal (PUM1 PUF domain R7-EHG): 5.15 log2 enrichment (interaction score)

GGCUAGAACUAGUGGAUCCCCCGGCGCCCGGCGGCUCGAGCCCGGGUAAGUGUACAUAGUCUGCAUGCCGCCGGGCGCCAUGCCUGCAGGUCGACUCUAGAAAACAUG
binding signal (PUM1 PUF domain R4-GNC): 3.28 log2 enrichment (interaction score)

GGCUAGAACUAGUGGAUCCCCCGGCGCCCGGCGGCUCGAGCCCGGGUAAGUGUCAAUAGUCUGCAUGCCGCCGGGCGCCAUGCCUGCAGGUCGACUCUAGAAAACAUG
binding signal (PUM1 PUF domain R5-DKQ): 5.31 log2 enrichment (interaction score)
binding signal (PUM1 PUF domain R5-FRC): 3.83 log2 enrichment (interaction score)
binding signal (PUM1 PUF domain R5-KQD): 2.75 log2 enrichment (interaction score)
binding signal (PUM1 PUF domain R5-GRI): 1.2 log2 enrichment (interaction score)

GGCUAGAACUAGUGGAUCCCCCGGCGCCCGGCGGCUCGAGCCCGGGUAAGUGUAAAUAGUCUGCAUGCCGCCGGGCGCCAUGCCUGCAGGUCGACUCUAGAAAACAUG
binding signal (PUM1 PUF domain R8-PWH): 2.69 log2 enrichment (interaction score)
binding signal (PUM1 PUF domain R4-GNC): 1.09 log2 enrichment (interaction score)
binding signal (PUM1 PUF domain R3-LFG): 1.41 log2 enrichment (interaction score)
binding signal (PUM1 PUF domain R2-NWW): 3.94 log2 enrichment (interaction score)
binding signal (PUM1 PUF domain R3-CRR): 2.78 log2 enrichment (interaction score)
binding signal (PUM1 PUF domain R5-ERK): 4.01 log2 enrichment (interaction score)
binding signal (PUM1 PUF domain R3-GPF): 5.65 log2 enrichment (interaction score)
binding signal (PUM1 PUF domain R6-QRQ): 2.52 log2 enrichment (interaction score)
binding signal (PUM1 PUF domain R5-GRI): 3.04 log2 enrichment (interaction score)

GGCUAGAACUAGUGGAUCCCCCGGCGCCCGGCGGCUCGAGCCCGGGUAAGUGUUAAUAGUCUGCAUGCCGCCGGGCGCCAUGCCUGCAGGUCGACUCUAGAAAACAUG
binding signal (PUM1 PUF domain R5-GRI): 3.43 log2 enrichment (interaction score)

GGCUAGAACUAGUGGAUCCCCCGGCGCCCGGCGGCUCGAGCCCGGGUAAGUUUAAAUAGUCUGCAUGCCGCCGGGCGCCAUGCCUGCAGGUCGACUCUAGAAAACAUG
binding signal (PUM1 PUF domain R7-TSS): 2.55 log2 enrichment (interaction score)

GGCUAGAACUAGUGGAUCCCCCGGCGCCCGGCGGCUCGAGCCCGGGUAAGUGUAAGUAGUCUGCAUGCCGCCGGGCGCCAUGCCUGCAGGUCGACUCUAGAAAACAUG
binding signal (PUM1 PUF domain R3-LFG): 4.75 log2 enrichment (interaction score)
binding signal (PUM1 PUF domain R3-CRR): 1.17 log2 enrichment (interaction score)
binding signal (PUM1 PUF domain R3-LHG): 6.02 log2 enrichment (interaction score)

GGCUAGAACUAGUGGAUCCCCCGGCGCCCGGCGGCUCGAGCCCGGGUAAGUGUAAAUGGUCUGCAUGCCGCCGGGCGCCAUGCCUGCAGGUCGACUCUAGAAAACAUG
binding signal (PUM1 PUF domain R1-RVT): 3.15 log2 enrichment (interaction score)

GGCUAGAACUAGUGGAUCCCCCGGCGCCCGGCGGCUCGAGCCCGGGUAAGUGUGAAUAGUCUGCAUGCCGCCGGGCGCCAUGCCUGCAGGUCGACUCUAGAAAACAUG
binding signal (PUM1 PUF domain R5-GRI): 3.52 log2 enrichment (interaction score)

GGCUAGAACUAGUGGAUCCCCCGGCGCCCGGCGGCUCGAGCCCGGGUAAGUGUAAAUCGUCUGCAUGCCGCCGGGCGCCAUGCCUGCAGGUCGACUCUAGAAAACAUG
binding signal (PUM1 PUF domain R1-SPR): 2.62 log2 enrichment (interaction score)
binding signal (PUM1 PUF domain R1-RVT): 5.15 log2 enrichment (interaction score)
binding signal (PUM1 PUF domain R1-GRK): 5.64 log2 enrichment (interaction score)

GGCUAGAACUAGUGGAUCCCCCGGCGCCCGGCGGCUCGAGCCCGGGUAAGUGUAUAUAGUCUGCAUGCCGCCGGGCGCCAUGCCUGCAGGUCGACUCUAGAAAACAUG
binding signal (PUM1 PUF domain R4-GNC): 3.99 log2 enrichment (interaction score)

GGCUAGAACUAGUGGAUCCCCCGGCGCCCGGCGGCUCGAGCCCGGGUAAGUGUAAAAAGUCUGCAUGCCGCCGGGCGCCAUGCCUGCAGGUCGACUCUAGAAAACAUG
binding signal (PUM1 PUF domain R2-PWE): 2.14 log2 enrichment (interaction score)

GGCUAGAACUAGUGGAUCCCCCGGCGCCCGGCGGCUCGAGCCCGGGUAAGUGUAAAGAGUCUGCAUGCCGCCGGGCGCCAUGCCUGCAGGUCGACUCUAGAAAACAUG
binding signal (PUM1 PUF domain R2-PWE): 4.9 log2 enrichment (interaction score)

GGCUAGAACUAGUGGAUCCCCCGGCGCCCGGCGGCUCGAGCCCGGGUAAGUGUAAUUAGUCUGCAUGCCGCCGGGCGCCAUGCCUGCAGGUCGACUCUAGAAAACAUG
binding signal (PUM1 PUF domain R3-LFG): 1.87 log2 enrichment (interaction score)
binding signal (PUM1 PUF domain R3-CRR): 2.3 log2 enrichment (interaction score)
binding signal (PUM1 PUF domain R3-LHG): 4.7 log2 enrichment (interaction score)
